# Results: the supplement of paper PMC10105736
# Unmarked numbers belong to inactive results.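 Rule for the calls: active = MAPPIT score above the 99th percentile of random reference set scores in the same batch; inactive = at or below it.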
# B1: Phb1 (protein)
# chain: MAAQFFNRIGQMGLGVAVLGGVVNSALYNVEGGHRAVIFDRFTGIKENVVGEGTHFFIPWVQRPIIFDIRSQPRNVPVITGSKDLQNVNITLRILYRPIPDQLPKIYTILGQDYDERVLPSIAPEVLKAVVAQFDAGELITQREMVSQRVSQELTVRAKQFGFILDDISLTHLTFGREFTLAVEMKQVAQQEAEKARFVVEKAEQQKLASIISAEGDAEAAGLLAKSFGEAGDGLVELRRIEAAEDIAYQLSRSRGVAYLPSGQSTLLNLPSTIAQ
# B2: Rsf1 (protein)
# chain: MGDQRGTRVYVGNLTDKVKKDDLEGEFTKYGKLNSVWIAFNPPGFAFVEFEHRDDAEKACDILNGSELLGSQLRVEISKGRPRQGRRGGPMDRGGRRGDFGRHSITSGGSGGGGFRQRGSSGSSSRHTERGYSSGRSGASSYNGREGGGSGFNRREVYGGGRDSSRYSSGSSASYGRTGGQSAGRFRSRSPVGNHRF
# B3: mTerf3 (protein)
# chain: MFCSALRNILRNSQNAAKNATITSQIRNLRGQQSVHHEVEVLTSPGITTKQNDKKTEPAECEGSKEVALDFRNREAHVPSFNLAAYVNNSSTLQQFLSLGVDLHSIERRKGLGDFVLKLDFEKNVKPYITFLVDQGVSPDDFGRMFTKNPLLFKEDLDDLQTRVNYLKSKRFSDEARQRILTQNPYWLMFSTRRVDRRLGYFQKEFKLSGHDLRLLATREPNAITYNMEHLRKSVFTLKEEMGFNAKELSDLVVRKPRLLMIPPDDLVERFSYIHQDMGLPHAQIVQCPELLASREFRLRERHEFLKLLGRAQYDPQKDLYISPKTIVEGNNFYFVRNVAKSDLETFDLFLKTR
# B4: Lip3 (protein)
# chain: MTRGALKVTILLVGLGLVLAGSRPISDCGERIEDDGYPMERHEVVTSDNYILTMHRIPYSPKTGESSNRPVAFLMHGMLSSSSDWVLMGPERSLAYMLADAGYDVWMGNARGNTYSKAHKYWPTYWQIFWNFSWNEIGMYDVPAMIDYVLAKTGQQQVQYVGHSQGTTVYLVMVSERPEYNDKIKSAHLLGPAAYMGNMKSPLTRAFAPILGQPNAIVEVCGSMEFMPSNKFKQDLGIEMCQATSPYADMCANEIFLIGGYDTEQLDYELLEHIKATSPAGASVNQNLHFCQEYNSGKFRKFDYTALRNPYEYGSYFPPDYKLKNAKAPVLLYYGANDWMCDVSDVRKLRDELPNMALDYLVPFEKWAHLDFIWGTEARKYVYDEVLKQMQSYE
# B5: E(spl)m4-BFM (protein)
# chain: MCQNKINTNNTMTIKSNKKLSYSVKKLLQKIFKQQQRVEEEQNLKNALKANSLESLESMENSRNADLESASICASLESCENEANERLSQSCEIEDYDFEQLPTVPVHFVRTAHGTFFWTAVSDLPADNDLVEPLYCSTSNAIAIPQDRWVQA
# B6: Lap1 (protein)
# chain: MPLLSKCFPCFKFKREEVIDKLDYSNTPLTDFPEVWQHERTLEELYLSTTRLQALPPQLFYCQGLRVLHVNSNNLESIPQAIGSLRQLQHLDLNRNLIVNVPEEIKSCKHLTHLDLSCNSLQRLPDAITSLISLQELLLNETYLEFLPANFGRLVNLRILELRLNNLMTLPKSMVRLINLQRLDIGGNEFTELPEVVGELKSLRELWIDFNQIRRVSANIGKLRDLQHFEANGNLLDTLPSELSNWRNVEVLSICSNSLEAFPFSVGMLKSLVTFKCESNGLTELPDSISYLEQLEELVLSHNKLIRLPSTIGMLRSLRFLFADDNQLRQLPDELCSCQQLSVLSVANNQLSALPQNIGNLSKMKVLNVVNNYINALPVSMLNLVNLTSMWLSDNQSQPLVPLQYLDASTKTQLTCFMLPQVTFKMNSIQAQQQAQEQYEFVYANQQQPHASPSRRICFAEEATILSNAKAQPAPNYPSFVAAPPTPTPDQMAGSVRLMRSPTPYPKELRQMSKYVRQAQAATSSANASEVREARVVTNGQIHCDSNNANQDVVDQATTSAIYGIAPETTHIYGVYQQPQQMAHPVPTQEYYGLPLVNYEAHYQQLYVEANTPLPTTHLNGDQDYELQPLQQQPMQQQALPTPRLEPPPYHIARVYTKKTPEDLNLYESMRQRKQQQQLQEQTIYQDALNSNSNFKTTAIGAQDVEESVDQLDYQNNISNNLEPNPEEEDQELDDTMSQHSLNSTATNNTSKASHKKSTWIFGVHKNPTVKQVTLKWENSIGFDIAELLNQVGIFVSSITPNTNAARLLNLNDKLLEIDGYDLTNANLSDAKRVLLNCGTVMNIMLSRK
# B7: Pu (protein)
# chain: MSFTRQLSEMSASELNDAIDDTNFPQAHILSRGRNNSVCSTSSTSGTSSLADRQQNQAEEATAIAGTPVEEVAPAPALVPLAGNQRPRLILKTNGSSPDSDGTQPKTPLTPRTSTTPGHEKCTFHHDLELDHKPPTREALLPDMARSYRLLLGGLGENPDRQGLIKTPERAAKAMLYFTKGYDQSLEDVLNGAVFDEDHDEMVVVKDIEMFSMCEHHLVPFYGKVSIGYLPCNKILGLSKLARIVEIFSRRLQVQERLTKQIAVAVTQAVQPAGVAVVVEGVHMCMVMRGVQKINSKTVTSTMLGVFRDDPKTREEFLNLVNSK
# B8: wol (protein)
# chain: MWTCLCQLCFYLLSTLAVAALSIAALVLYKTKPYPNIKRHKDEETFLDPHTIKTVTFPSLEDSPSLELSVIVPAYNEEQRLPSMLDECLAFLEQKSAGTPNFTYEVIVVSDGSQDATVSVALGYSKKHGAEKVRVLELIENRGKGGAVRMGMLSARGRNLLFADADGATKFPDYDKLEVALKQLAPEWRDDGIAIGSRAHLENDAIATRSFFRTILMHGFHFLVWLFAVRSIRDTQCGFKLFTRTTARKLFTSLHVERWAFDVELLYLAENLKLPMSEVAVRWTEIDGSKLTPFWSWLQMGRDLFMIWVRYLVGAWRIASIQKKEK
# B9: Nplp2 (protein)
# chain: MAKLAICILVFALFALALSARVPREESNPAQEFLTKAQGDFNEFIEKLKALDAKKVEGLFKDGLNTVQEGLQKLNETFLQAPAAST
# B10: snRNP-U1-70K (protein)
# chain: MTQYLPPNLLALFAAREPIPFMPPVDKLPHEKKSRGYLGVAKFMADFEDPKDTPLPKTVETRQERLERRRREKAEQVAYKLEREIALWDPTEIKNATEDPFRTLFIARINYDTSESKLRREFEFYGPIKKIVLIHDQESGKPKGYAFIEYEHERDMHAAYKHADGKKIDSKRVLVDVERARTVKGWLPRRLGGGLGGTRRGGNDVNIKHSGREDNERERERYRLEREREDREGPGRGGGSNGLDARPGRGFGAERRRSRSRERRDRERDRGRGAVASNGRSRSRSRERRKRRAGSRERYDEFDRRDRRDRERERDRDREREKKKKRSKSRERESSRERRERKRERRDRERGTGSGGDVKERKPDFRDMDVIKIKEEPVDDGYPTFDYQNATIKREIDDEDEEKYRPPPAHHNMFSVPPPPILGRGNASTNPNPDNGQQSSGDPSWWRQ
# B11: eEF1gamma (protein)
# chain: MVKGTLYTYPENFRAYKALIAAQYSGAQVKVADNFKFGETNKSAEFLKKFPGGKVPAFETAEGQYLSESNAIAYLLANEQLRGGKCPFVQAQVQQWISFADNEIVPASCAWVFPLLGILPQQKNSTAKQEAEAVLQQLNQKLQDATFLAGERITLADIVVFSSLLHLYEYVLEPSVRSAFGNVNRWFVTILNQKQVQAVVKDYKLCEKALVFDPKKYAEFQAKTGAAKPQQQAQQQKQEKKPKEKKEAPKKAAEPAEELDAADEALAAEPKSKDPFDALPKGTFNFDDFKRVYSNEDEAKSIPYFFDKFDAENYSIWFGEYKYNEELSKVFMSCNLITGMFQRLDKMRKAAFASVCLFGEDGNSTISGIWVWRGQDLAFTLSPDWQIDYEVYDWKKLDAKSEETKKLVTQYFSWSGTDKDGRKFNQGKIFK
# B12: REPTOR (protein)
# chain: MTENQLYPMSSEFFDTGSNSSSNTLKYDLYSLGSTVVGAALPTLTINTGYGSSSSNNNNTNNNNNNSSSHSSSSNCSTSTTNTCNVMLSTTAITIPRSSNHNQIHHHPYQQSDLQTPRHHPSPLHTLPSMTHQQNQLQQQQQQQHHNQQQQLQQSHLALGELSDFGLDALDAASLSPTLLQDVSLSAVSPLSTTLYNGNTSGAGSSNGIGSGSGGYFTPDMSHSLSLNVVSEQVLLQEATTPNELLYEMTPNSNAMWSDISSAIIHTKHEPFSLDDDYIFPNDKAEIQAADLSDLNGGDFLDVIGNIEDFLPQTAVTQSVNFLLSPQAQGQDALVAPPMELLQQQQQNHQQLQVGSLPQLQTLLTLSQQQQSNSSSTSPYEIYHSTPQKPQQQQLSASFSPGSQASQSPLTPPPPPHANRPQYQMVKSRNMQELIKKGFPMSSPPERSILSQSAALSPGGSSGFGSSASGNSTTTSNQTSGSAVRKSFGYQSAVENSQLSRLSSSAPTHLGLEHIWMRREPRQHLLSTGSLAEAESFSSLSTGSVLSPDGIDFSQDDEDDNSSENSDNYDDCSSDNGLSEDEDETRTSTPNHLSSSKGKERFFWQYNVQAKGPKGKRLVFQSKLEDPHVLNEVTDPVFSPTCSVRGIKVYKHSGKARKGDGNDLTPNARKLHNIGKELDKLSRTINDMTPVSELPFNVRPKSRKEKNKLASRACRLKKKAQHEANKIKLFGLEIEHSEFNVKAVEISYNPSIFVL
# B13: Cyp9f2 (protein)
# chain: MLWEFFALFAIAAALFYRWASANNDFFKDRGIAYEKPVLYFGNMAGMFLRKRAMFDIVCDLYTKGGSKKFFGIFEQRQPLLMVRDPDLIKQITIKDFDHFINHRNVFATSSDDDPHDMSNLFGSSLFSMRDARWKDMRSTLSPAFTGSKMRQMFQLMNQVAKEAVDCLKQDDSRVQENELDMKDYCTRFTNDVIASTAFGLQVNSFKDRENTFYQMGKKLTTFTFLQSMKFMLFFALKGLNKILKVELFDRKSTQYFVRLVLDAMKYRQEHNIVRPDMINMLMEARGIIQTEKTKASAVREWSDRDIVAQCFVFFFAGFETSAVLMCFTAHELMENQDVQQRLYEEVQQVDQDLEGKELTYEAIMGMKYLDQVVNEVLRKWPAAIAVDRECNKDITFDVDGQKVEVKKGDVIWLPTCGFHRDPKYFENPMKFDPERFSDENKESIQPFTYFPFGLGQRNCIGSRFALLEAKAVIYYLLKDYRFAPAKKSCIPLELITSGFQLSPKGGFWIKLVQRN
# B14: CG4709 (protein)
# chain: MEEYEAQLLVVEQALENAADDAQRQDLLALKNNLQELLALTRESGDEAPIDELPQQGDNLDDELQRLKSELNDLEAAGSSQTALDEERQLADLRTKYTAMVGEKCSAPHEHSWGTCYHNALICGVDDEVVMNSEGVLDARLRVLFTNPTHREMLPCSYYLEGECRFDEAKCRFSHGALVTGSSIRKYNPPDFHKLSRSRPVFALLPDRLWHRGRVLCVNFVEQICRVRLDGQDHKERERDFKFEELYPLTTDQDEDDELSSEESNSSMNDNSSDEAESDMDDLEEARRARMVELSLFTFKPTERLGAWEEFTRGIGSKLMEKMGYIHGTGLGSDGRGIVTPVSAQILPQGRSLDACMELREAANGDKDYFSVERKLKRAQRRQRKADEKAYVRESQRVDVFTFLNDSVLGPGESTQQGEQVTKKAKTNELQQHSTKTLNVETVRIADEIRRKQRDMAKVKQSLDRNSGDAQLQKRLQVQMQSHKQELATLQAQERSLSKEQQTRKSKNKMFEF
# B15: Pdf (protein)
# chain: MARYTYLVALVLLAICCQWGYCGAMAMPDEERYVRKEYNRDLLDWFNNVGVGQFSPGQVATLCRYPLILENSLGPSVPIRKRNSELINSLLSLPKNMNDAGK
# Columns and labels:
# Experiment in all cases: MAPPIT interaction score (arbitrary units); higher = stronger binary interaction signal, active = hit call of the paper
# Rab26 = conditions: MAPPIT configuration: N-N; pair source set: Lit-BS-16
# Rbp1 = conditions: MAPPIT configuration: N-N; pair source set: Finley_Y2H
# Pten = conditions: MAPPIT configuration: N-N; pair source set: DPIM
# RPA2 = conditions: MAPPIT configuration: N-N; pair source set: Finley_Y2H
# ScsbetaG = conditions: MAPPIT configuration: N-N; pair source set: Finley_Y2H
# RFeSP = conditions: MAPPIT configuration: N-N; pair source set: RRS
# RpL12 = conditions: MAPPIT configuration: N-N; pair source set: Lit-BS-16
# Pu = conditions: MAPPIT configuration: N-C; pair source set: screen_4
# ReepB = conditions: MAPPIT configuration: N-N
# RIC-3 = conditions: MAPPIT configuration: N-C; pair source set: screen_3
# Sod3 = conditions: MAPPIT configuration: N-C; pair source set: screen_4
# Psi = conditions: MAPPIT configuration: N-N; pair source set: Lit-BM-16
# Rgk3 = conditions: MAPPIT configuration: N-N; pair source set: Curagen_low_conf
# REPTOR-BP = conditions: MAPPIT configuration: N-N; pair source set: Curagen_high_conf
# Ptp61F = conditions: MAPPIT configuration: N-N; pair source set: Lit-BS-16
# Prp3 = conditions: MAPPIT configuration: N-N; pair source set: Lit-BM-16
# 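Note: HEK293T cells with Epo stimulation, STAT-responsive firefly luciferase reporter, fold induction versus unstimulated cells divided by the larger fold induction of two negative controls lacking either bait or prey.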
binder,measurement,setting,value
B1,MAPPIT interaction score,Rab26,0.345
B2,MAPPIT interaction score,Rbp1,0.372
B3,MAPPIT interaction score,Pten,-0.325
B4,MAPPIT interaction score,RPA2,0.346
same,MAPPIT interaction score,ScsbetaG,1.35
B5,MAPPIT interaction score,RFeSP,0.268
B6,MAPPIT interaction score,RpL12,-0.0144
B7,MAPPIT interaction score,Pu,5.06 (active)
B8,MAPPIT interaction score,ReepB; pair source set: Lit-BS-16,0.541
B9,MAPPIT interaction score,RIC-3,0.0485
same,MAPPIT interaction score,Sod3,2.23
B10,MAPPIT interaction score,Psi,0.25
B11,MAPPIT interaction score,Rgk3,-0.0165
B12,MAPPIT interaction score,REPTOR-BP,0.721
B13,MAPPIT interaction score,Ptp61F,-0.452
B14,MAPPIT interaction score,Prp3,2.3
B15,MAPPIT interaction score,ReepB; pair source set: Finley_Y2H,2.66
